In PubChem BioAssay (NCATS):
Inconclusive results are not listed. Calls of active or inactive are those of the source. Calls come from the whole dose curve; as a rule, active = well fitted cell-killing curve with a large enough effect; inconclusive = small, poorly fitted or top-dose-only effect; inactive = flat fitted curve, though single readings scatter.

test: Cell Viability - LYMP2-023 (AID 975); settings: LYMP2-023 lymphoblastoid cell viability; series mostly up to 92.2 µM; activity change, negative = cytotoxicity: at the top concentration; note: nearly all actives have a fitted effect of over 55% in size;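 for activity change, negative = cytotoxicity: plate controls were DMSO only for no effect and 92 µM tetraoctylammonium bromide control for full effect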
From the text: NIH Chemical Genomics Center [NCGC]
NIH Molecular Libraries Screening Centers Network [MLSCN]
National Institutes of Environmental Health Sciences [NIEHS]
National Toxicology Program [NTP]
We have developed a 1536-well cell-based assay for quantitative high throughput screening (qHTS) against a number of cell lines to determine in vitro cytotoxicity of small molecules. This particular assay uses a human lymphoblastoid cell line (LYMP2-023) purchased from Coriell Institute for Medical Research.
NCGC Assay Protocol Summary:
The CellTiter-Glo luminescent cell viability assay (Promega) is a homogeneous method to measure the number of viable cells in culture. The end point readout of this assay is based on quantitation of intracellular ATP, an indicator of metabolic activity, using the luciferase reaction. Luciferase catalyzes the oxidation of beetle Luciferin to oxyluciferin and light in the presence of ATP. The luminescent signal is proportional to amount of ATP present.
Using the CellTiter-Glo luminescent cell viability assay, the amount of cellular ATP was measured in the lymphoblastoid cell line with complete culture medium following compound treatment for 24 hours. The assay was performed in opaque white Kalypsys 1536-well plates. In the screen, tetraoctylammonium bromide was used as positive control. Library compounds were measured for their ability to cause acute toxicity in the cell line, as reflected by a decrease in intracellular ATP levels, in a concentration-dependent manner. […] AC50 values were determined from concentration-response data modeled with the standard Hill equation.
qHTS protocol for CellTiter Glo lymphoblastoid cellular assay
[Step] [Parameter] [Value] [Description]
1. Reagent; 5 uL; 2500 lymphoblastoid cells/well
2. Time; 5 hr; 37 C incubation
4. Controls; 23 nL; Tetraoctylammonium bromide 6.4pM to 92 uM
5. Time; 24 hr; 37 C incubation
6. Reagent; 5 uL; CellTiter Glo reagent
7. Time; 30 min; Room Temperature
8. Detection; Luminescence; Viewlux plate reader
Keywords: cell viability, cytotoxicity, lymphoblastoid cell line, luminescence, NTPHTS, NTPHTS_NCGC, NIEHS, DSSTox, MLSMR, MLSCN, NIH Roadmap, qHTS, NCGC
Potency is the fitted concentration of half-maximal effect.

| SMILES | activity change, negative = cytotoxicity | Potency |
| --- | --- | --- |
| CCOP(=O)(OCC)OCC | -5.71% (inactive) | – |
| O=[N+]([O-])c1cccc(CCl)c1 | -15.5% (inactive) | – |
| Nc1ccc(Cc2ccc(N)c(Cl)c2)cc1Cl | -2.15% (inactive) | – |
| CC(C)OC(=O)Cc1ccccc1 | 0.746% (inactive) | – |
| CC(C)(C)C(O)(CCc1ccc(Cl)cc1)Cn1cncn1 (stereo not given) | -7.55% (inactive) | – |
| Oc1ccc(Cl)c(Cl)c1Cl | 0.901% (inactive) | – |
| N#CC(O)c1ccccc1 (stereo not given) | -0.0942% (inactive) | – |
| Cc1ccc(N)cc1N | -2.68% (inactive) | – |
| Cc1cnc[nH]1 | 0.262% (inactive) | – |
| C=C(C)CCl | -3.67% (inactive) | – |
| Oc1cccc(Cl)c1 | -3.22% (inactive) | – |
| O=[N+]([O-])c1ccc(Cl)cc1 | -4.06% (inactive) | – |
| [O-][Cl+]O | 3.47% (inactive) | – |
| CC(C)[C@]12CC(=O)[C@H](C)[C@H]1C2 | -3.34% (inactive) | – |
| BrCCc1ccccc1 | 0.13% (inactive) | – |
| Cc1coc2c1CCC(C)C2 (stereo not given) | 0.223% (inactive) | – |
| CC[N+](=O)[O-] | -6.45% (inactive) | – |
| CC(C)(C)c1ccccc1O | 1.43% (inactive) | – |
| Cl/C=C/CCl | -6.57% (inactive) | – |
| CC(C)[N+](=O)[O-] | 1.59% (inactive) | – |

| SMILES | activity change, negative = cytotoxicity | Potency |
| --- | --- | --- |
| Cc1ccc(N)cc1Cl | -5.42% (inactive) | – |
| c1ccc(C2CO2)cc1 (stereo not given) | 2.04% (inactive) | – |
| COC(=O)Nc1cccc(OC(=O)Nc2cccc(C)c2)c1 | 3.59% (inactive) | – |
| Nc1cccc2ccccc12 | -10.7% (inactive) | – |
| OC[P+](CO)(CO)CO | – | 25.1 µM (active) |
| Nc1cc(Cl)ccc1Cl | -1.74% (inactive) | – |
| C=COC(C)=O | -4.29% (inactive) | – |
| Nc1ccc2ccccc2c1 | 1.23% (inactive) | – |
| Nc1ccc(-c2ccc(N)cc2)cc1 | 0.419% (inactive) | – |
| COc1c(C(C)(C)C)cc([N+](=O)[O-])c(C)c1[N+](=O)[O-] | -1.6% (inactive) | – |
| C=CCBr | 6.54% (inactive) | – |
| Oc1c(Cl)cccc1Cl | 1.27% (inactive) | – |
| O=C(O)C(Br)Br | -14.7% (inactive) | – |
| C=C(Cl)CCl | -9.22% (inactive) | – |
| C=CCCl | 3.5% (inactive) | – |
| CN(C)c1ccc(N=Nc2ccccc2)cc1 | -19.7% (inactive) | – |
| O=[N+]([O-])c1ccc(Cl)c(Cl)c1Cl | -3.04% (inactive) | – |
| C=C(Cl)CSC(=S)N(CC)CC | -11.6% (inactive) | – |
| CC(C)(OOC(C)(C)c1ccccc1)c1ccccc1 | 1.19% (inactive) | – |
| CCN(N=O)C(N)=O | -3.07% (inactive) | – |
